Source: PubChem BioAssay (several laboratories)
GDH-TPI counter: counter-screen for M. tuberculosis FBA inhibitors: GDH-TPI coupled enzymes. GDH-TPI coupled enzyme counterscreen, NADH absorbance. 360,000 tested, 1.2% active. inhibition, % at 4.8 µM; in the data active = inhibition above about 30%;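 also: 0% = DMSO wells and 100% = wells lacking the enzyme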
Mtb bLac sens: beta-lactam sensitization of Mtb H37Rv; M. tuberculosis H37Rv growth with meropenem, percent inhibition; inhibition, % at 25 µM; 330,000 tested, 0.27% active; AID 434955; call rule not given here;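 also: growth measured after seven days incubation then overnight dye step; 0% = bacteria only wells and 100% = bacteria with antibiotic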
RecA intein inh: inhibitors of M. tuberculosis RecA intein splicing; P9WHJ3; cell-free RecA intein splicing, fluorescence; 290,000 tested, 0.75% active; inhibition, % (test concentration not listed); in the data active = inhibition above about 30%; inconclusive = no clear call, values can overlap the other calls;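 also: 0% = vehicle wells and 100% = reference inhibitor control wells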
FBA Mtb inh: inhibitors of M. tuberculosis fructose-bisphosphate aldolase. P9WQA3. purified M. tuberculosis FBA, fluorescence read-out. inhibition, % at 1 µM. 360,000 tested, 2.3% active; in the data active = inhibition above about 27%;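 also: 0% = vehicle and 100% = reference inhibitor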
Target sequence (P9WQA3 whole entry, looked up): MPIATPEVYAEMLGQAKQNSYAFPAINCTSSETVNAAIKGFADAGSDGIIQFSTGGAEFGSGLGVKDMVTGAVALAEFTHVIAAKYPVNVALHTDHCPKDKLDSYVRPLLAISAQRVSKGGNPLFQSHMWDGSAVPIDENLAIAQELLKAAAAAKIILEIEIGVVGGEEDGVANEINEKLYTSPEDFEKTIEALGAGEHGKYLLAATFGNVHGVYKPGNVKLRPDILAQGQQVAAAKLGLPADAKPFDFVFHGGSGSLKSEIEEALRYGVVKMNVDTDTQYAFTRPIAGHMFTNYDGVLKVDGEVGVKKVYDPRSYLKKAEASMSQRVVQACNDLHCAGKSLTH
UGM FP inh: Mtb UDP-galactopyranose mutase inhibition; 320,000 tested, 0.06% active; inhibition, % at 10 µM; purified UGM, fluorescence polarization probe displacement; AID 504406; in the data active = inhibition above about 10%, passing the limit was not always enough; inconclusive = no clear call, values can overlap the other calls
Rv3671c protease: Rv3671c (M. tuberculosis) protease inhibition. inhibition, % at 5.96 µM. 320,000 tested, 0.048% active; in the data active = inhibition above about 38%;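 also: extracellular domain of Rv3671c used as enzyme; 0% = enzyme with DMSO and 100% = no enzyme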
An asterisk follows results filed as active; ? = inconclusive; · = no result shown; + = active, no number. Rows were chosen to be rich in hits. Some 4% of all compounds tested hit in one or more screens of this group.

SMILES	GDH-TPI counter	Mtb bLac sens	RecA intein inh	FBA Mtb inh	UGM FP inh	Rv3671c protease
O=C(CCSc1nc(-c2ccco2)cc(C(F)(F)F)n1)NCC1CCCO1 (stereo unspecified)	32.9*	-13.4	0.6	-0.7	-0.1	-2.2
Cc1ccccc1C(=O)Nc1ccnn1C1CCN(C(C)Cc2ccccc2F)CC1 (stereo unspecified)	-3.0	1.0	-1.8	-2.5	0.0	4.1
CCOC(=O)Nc1ccc2c(CN3CCC(C(=O)OC)CC3)cc(=O)oc2c1	6.9	1.9	-1.9	20.9	0.8	-2.0
Cc1cccc(-n2c3nc(=O)[nH]c(=O)c-3cc3c(C)nn(-c4ccccc4)c32)c1C	11.8	1.1	-4.7	+	1.3	0.7
CC1CCN(CC(O)COC2CC(C)CCC2C(C)C)CC1 (stereo unspecified)	-0.9	-9.5	-2.6	-1.3	-1.6	0.2
O=c1cc(CN2CCOCC2)c2cc(Cl)c(O)cc2o1	-0.8	-6.1	-203.4	+	0.4	-6.2
O=[N+]([O-])c1ccccc1S(=O)(=O)Nc1ccc2c(c1)OCCO2	10.1	5.6	-1.6	5.2	-2.6	·
COc1ccccc1N1N=C(C(=O)c2ccccc2)C2C(=O)N(c3ccc(Br)cc3)C(=O)C21 (stereo unspecified)	3.7	2.6	-224.6	2.5	30.8*	0.8
COc1cc(/C=C(/NC(=O)c2ccccc2)C(=O)N2CCOCC2)c([N+](=O)[O-])cc1OC	9.8	4.4	-4.4	-1.4	0.3	5.5
CCC(=O)Nc1ccc(C(=O)CSc2nnc(-c3ccc(O)cc3)n2CC2CCCO2)cc1 (stereo unspecified)	1.2	-8.1	0.6	-0.3	2.0	-3.4
O=c1cc2oc3cc(O)c(O)cc3c(-c3ccccc3[N+](=O)[O-])c-2cc1O	6.3	31.5	-1.4	-6.5	0.0	-4.0
O=c1oc2c(CN3CCOCC3)c(O)ccc2c2c1CCCC2	28.6	-1.7	-33.3	+	1.2	1.8
COc1cc(/C=C/C(=O)NC(=O)c2ccccc2O)ccc1O	40.1*	7.2	2.5	-3.9	-2.5	-4.1
N#Cc1cc2c(=O)n3ccccc3nc2n(Cc2cccnc2)c1=O	0.7	-9.9	·	+	-1.6	1.5
O=c1cc(-c2ccc(O)c(O)c2)oc2cc(O)cc(O)c12	16.7	-0.6	-4.0	-3.6	-0.8	-20.1
CCOc1ccccc1N(C(=O)c1snc(C(N)=O)c1N)C(CC)C(=O)NC1CCCC1 (stereo unspecified)	17.2	2.8	-1.4	-1.8	-4.8	1.8
CCOc1cc(/C=C2/SC(=S)N(CC(=O)O)C2=O)ccc1OC(=O)c1cccs1	40.7*	2.3	16.1	2.9	-3.7	-8.0
COc1ccc(-c2cn3ccccc3n2)cc1OC	5.6	21.1	-3.0	158.6*	0.7	1.4
CC(C)c1ccc(CNn2cnnc2)cc1	8.6	-7.6	·	-1.2	-0.2	2.2
Cc1ccc(NC(=S)N/N=C/c2ccc(Cl)c([N+](=O)[O-])c2)cc1	33.3*	·	1.9	-2.6	2.5	9.4
Cc1c(C)c2ccc(OCC(=O)N3CC[C@@]4(O)CCCC[C@H]4C3)cc2oc1=O	8.8	-6.9	-1.2	86.6*	0.1	1.3
O=C(Nc1ccc2oc(-c3ccccc3Cl)nc2c1)c1ncn[nH]1	1.1	-1.1	0.4	17.2	1.8	-32.9
O=C(Nc1ccc(-c2cn3ccsc3n2)cc1)C1CC1	3.5	-3.1	-3.1	0.4	-0.1	8.2
Cc1c(NC(=S)N/N=C/C=C/c2ccc([N+](=O)[O-])cc2)c(=O)n(-c2ccccc2)n1C	31.8*	4.1	3.7	3.6	-5.3	9.8
O=c1oc2c(CN3CCOCC3)c(O)ccc2c2ccccc12	5.0	-1.2	-7.0	-3.8	-3.3	3.8
SMILES	GDH-TPI counter	Mtb bLac sens	RecA intein inh	FBA Mtb inh	UGM FP inh	Rv3671c protease
O=C(COC(=O)C12CC3CC(CC(Br)(C3)C1)C2)Nc1c(F)cccc1F	-3.9	3.4	·	-2.3	-2.0	-8.6
O=C(NCc1cccnc1)/C(=C/c1ccc(-c2cccc(C(F)(F)F)c2)o1)NC(=O)c1ccccc1	32.5*	20.0	1.8	2.0	-1.5	-3.1
Cc1cccc(C(=O)OCC(=O)Nc2c(C)n(C)n(-c3ccccc3)c2=O)c1O	-14.7	-0.7	·	-0.3	0.2	0.7
CCN(Cc1cc(=O)oc2cc(C)ccc12)c1ccccc1	13.0	7.7	-2.2	3.1	1.0	·
CC(C)(C)c1ccc(/C=N/NC(=S)Nc2cccnc2)cc1	·	-2.7	-5.5	·	0.6	-4.2
Cc1cccnc1NC(=O)CNC(=O)COc1ccccc1	-1.4	-4.5	0.0	-0.5	2.4	-1.2
COc1ccc(NC2CCCN(C(=O)CCC(=O)c3ccc(F)cc3)C2)cc1 (stereo unspecified)	-1.0	2.4	-4.0	0.1	1.7	-3.8
CC1=CC2(O)OCCN(CCO)C2=CC1=O (stereo unspecified)	-0.4	-1.2	65.7*	4.9	-0.3	-4.1
CCC(=O)c1ccc(OC)c(OC)c1OCc1ccccc1	12.4	·	·	-1.6	·	·
CCOC(=O)N1CCC(Nc2c(N3CCN(c4cc(Cl)ccc4C)CC3)c(=O)c2=O)CC1	13.9	-7.1	0.6	2.4	-1.3	12.3
C/C(=N\NC(=O)c1cc2ccccc2cc1O)c1cc2ccccc2o1	60.5*	68.5	-2.5	-3.2	1.8	17.7
CCOC(=O)C1CCN(C(=O)Nc2ccc3oc(C)nc3c2)CC1	-13.3	5.2	-0.7	-3.3	-1.0	-8.2
N#C/C(=C\c1c(N2CCCCCC2)nc2ccccn2c1=O)C(N)=O	12.0	-5.3	4.5	4.2	-0.9	-0.1
COc1cc([C@@H]2Oc3cc(C4Oc5cc(O)cc(O)c5C(=O)[C@H]4O)ccc3O[C@H]2CO)ccc1O (stereo partly specified)	25.6	6.8	·	-1.2	-0.9	9.0
COc1ccc(C(=Cc2ccccc2[N+](=O)[O-])C(=O)O)cc1	16.7	·	·	2.0	·	·
NC(=O)c1c(NC(=O)C2COc3ccccc3O2)sc2c1CCN(Cc1ccccc1)C2 (stereo unspecified)	26.8	15.3	-25.6	6.3	19.3*	-3.4
CC(OC(=O)Cn1nnc2ccccc21)C(=O)NC1CCCC1 (stereo unspecified)	3.9	-7.9	-3.0	-0.1	0.2	-3.8
COc1ccc(CCn2c(=N)c(C(=O)NCCN3CCOCC3)cc3c(=O)n4cccc(C)c4nc32)cc1OC	8.4	8.8	1.6	1.7	-2.8	-1.7
O=c1cc(-c2ccc(O)cc2)oc2c(O)c(O)c(O)c(O)c12	37.2*	1.3	·	4.5	-0.3	-32.8
O=Cc1c(Cl)nc2ccccn12	7.4	-3.2	-5.0	-5.5	0.0	-9.8
CC(=O)Nc1nc2nc(-c3ccccc3)cc(-c3ccccc3)n2n1	25.8	-3.3	-6.0	60.2*	-2.8	-8.9
CC(C)Oc1ccc(C(=O)N/N=C/c2ccc(-c3ccc(S(=O)(=O)Nc4ncccn4)cc3)o2)cc1	49.5*	94.3	-0.8	30.9*	2.0	-2.3
O=C(NCCCN1CCOCC1)c1c(F)cccc1F	-5.5	-0.2	1.5	-2.6	-1.2	4.6
COc1ccc(OC)c(-n2c(O)c(C=Nc3c(C)n(C)n(-c4ccccc4)c3=O)c(=O)[nH]c2=O)c1	19.5	-0.4	-1.4	4.6	-1.9	3.0
CC(C)n1c(=O)c2ccccc2n1Cc1cn(-c2ccccc2)nn1	·	·	·	120.3*	·	·
SMILES	GDH-TPI counter	Mtb bLac sens	RecA intein inh	FBA Mtb inh	UGM FP inh	Rv3671c protease
O=C(O)/C=C\C(=O)Nc1ccc(Oc2ccc(Br)cc2)cc1	0.6	0.8	32.3*	0.5	-0.1	10.8
COCCN1C(=O)C(=O)/C(=C(/O)c2ccc(S(=O)(=O)N3CCCCC3)cc2)C1c1ccc(OC)cc1 (stereo unspecified)	1.5	-7.0	-2.1	-1.4	0.8	-7.6
COc1cc(/C=N/N=C2/NC(=O)C(CC(=O)O)S2)ccc1OCc1ccc(Cl)cc1 (stereo unspecified)	50.6*	46.2	-1.2	-4.7	1.7	-0.3
O=C(O)c1ccc2c(c1)C(=O)N(c1ccc([N+](=O)[O-])cn1)C2=O	35.7*	-3.2	6.0	-0.7	1.5	-1.3
CNc1ccc2ncc(-c3cccc(C(=O)N(C)C)c3)n2n1	16.8	·	·	155.8*	·	·
COC(=O)c1ccc(C)c(-n2c(=O)n(Cc3ccccc3)c(=O)c3[nH]cnc32)c1	6.0	-5.4	-3.4	2.5	-0.5	7.0
O=C(NCc1ccccc1)c1ccc(-c2cn[nH]c2)c2ccoc12	9.7	·	·	31.6*	·	·
